In PubChem BioAssay (Tox21):
Where “and” joins values, the source holds several entries; their conditions need not be identical. Identical values can stand only once. Results filed as inconclusive are left out. A call without a number means that no potency is given here. More than one record can exist for a structure, and the calls need not agree. Calls of active or inactive are those of the source. Calls follow the shape of the dose curve; as a rule, active = well fitted cell-killing curve with a large enough effect in the repeat runs; inconclusive = weak or mixed curves, or effect the other way; inactive = no such curve, though single readings can be large or run the other way.

Assay: qHTS assay to identify small molecule antagonists of the sonic hedgehog signaling (Shh) pathway - cell viability counter screen (AID 1259367); also: nearly all actives have a fitted effect of over 55% in size
Settings: NIH/3T3 Gli1-Luc viability, CellTiter-Fluor, 24 h; series mostly up to 92.4 µM
Description: National Center for Advancing Translational Sciences [NCATS]
NIH Chemical Genomics Center [NCGC]
U.S. Environmental Protection Agency [EPA]
National Institutes of Environmental Health Sciences [NIEHS]
National Toxicology Program [NTP]
U.S. Food and Drug Administration [FDA]
The sonic hedgehog (Shh) pathway is essential for normal embryonic development. Dysregulation of the Shh pathway can cause severe developmental defects in organs. Therefore chemicals that interfere with the pathway are potential developmental toxicants. A cell line designated 3T3Gli1-Luc (DMB/OARSA/CFSAN/FDA, Laurel, MD), a NIH/3T3 derived clone containing stably integrated Gli1-Luc reporter is used to detect chemical interference of the Shh pathway, by changes in the expression of the firefly Luc gene under the control of the Gli1 transcriptional response element. This cell line was used to screen Tox21 libraries for identifying and prioritizing the potential developmental toxicants that interfere Shh pathway. Conditioned medium-stimulated mode was used to screen for chemicals inhibiting Shh signaling. The cytotoxicity of the compounds was tested in parallel by measuring the cell viability using CellTiter-Fluor assay system (Promega, Madison, WI) in the same wells.
Tox21 Assay Protocol Summary:
3T3 Gli1-Luc cells were dispensed at 2,000 per well in 5uL of culture medium into white solid bottom 1536-well plates (Greiner Bio-One, Monroe, NC) using a Multidrop Combi (Thermo Scientific, Waltham, MA) dispenser. The assay plates were incubated at 37 C and 5% CO2 for 4hr, and then 23nL of compounds dissolved in DMSO and positive control were transferred using a Pintool station (Wako, San Diego, CA). The compound transfer was followed by the addition of 1ul conditioned medium or assay buffer using two separate tips of Flying Reagent Dispenser (FRD, Aurora Discovery, San Diego, CA). The assay plates were incubated at 37C and 5% CO2 for 24hr. For viability read, after 23hr of compound treatment, 1uL of CellTiter-Fluor reagent (Promega Corporation, Madison, WI) was added to each well of the assay plates using Flying Reagent Dispenser (FRD, Aurora Discovery, San Diego, CA) and incubated the assay plates at 37C for 1hr. The fluorescence signal was quantified using a ViewLux plate reader (Perkin Elmer, Shelton, CT).
Potency is read from the fitted curve at half-maximal effect.

SMILES | Potency
CC1(C)O[C@@H]2C[C@H]3[C@@H]4CCC5=CC(=O)C=C[C@]5(C)[C@@]4(F)[C@@H](O)C[C@]3(C)[C@]2(C(=O)CO)O1 | inactive
CC1(C)S[C@@H]2[C@H](NC(=O)[C@H](N)c3ccccc3)C(=O)N2[C@H]1C(=O)O | inactive
CC(=O)CCC(=O)O | inactive
Nc1c2c(nc3ccccc13)CCCC2 | inactive
C1=CC2C3C=CC(C3)C2C1 (stereo not given) | inactive
CCOc1ccc(NC(C)=O)cc1 | inactive
CN1[C@@H]2CC(OC(=O)[C@H](CO)c3ccccc3)C[C@H]1[C@@H]1O[C@@H]12 (stereo not given in full) | inactive
Oc1ccccc1 | inactive
Cc1cccc(C)c1 | inactive
O=C1O[C@H]([C@@H](O)CO)C(O)=C1O | inactive
Nc1ccc(O)c([N+](=O)[O-])c1 | 30.6 µM (active)
C/C=C/C=C/C(=O)O | inactive
CN(C)CCOC(c1ccccc1)c1ccccc1 | inactive
O=C1c2c(O)cccc2Cc2cccc(O)c21 | inactive
Cc1cc(C)nc(NS(=O)(=O)c2ccc(N)cc2)n1 | inactive
OC[C@H]1O[C@H](O[C@]2(CCl)O[C@H](CCl)[C@@H](O)[C@@H]2O)[C@H](O)[C@@H](O)[C@H]1Cl | inactive
CCCCCCCC(=O)OCC(COC(=O)CCCCCCC)OC(=O)CCCCCCC | inactive
Cc1cn([C@H]2C=C[C@@H](CO)O2)c(=O)[nH]c1=O | inactive
O=C1NC(=O)C(c2ccccc2)(c2ccccc2)N1 | inactive
CN[C@H]1CC[C@@H](c2ccc(Cl)c(Cl)c2)c2ccccc21 | inactive

SMILES | Potency
Cc1ccc(S(=O)(=O)O)cc1 | inactive
CCN(Cc1c(F)cccc1Cl)c1c([N+](=O)[O-])cc(C(F)(F)F)cc1[N+](=O)[O-] | inactive
Nc1ccc([N+](=O)[O-])cc1O | 24.3 µM (active)
CC(C)NCC(O)c1ccc(O)c(O)c1 (stereo not given) | inactive
NS(=O)(=O)c1cc2c(cc1Cl)NCNS2(=O)=O | inactive
NC(CO)(CO)CO | inactive
Nc1c(N=Nc2ccc(-c3ccc(N=Nc4cc(S(=O)(=O)O)c5ccccc5c4N)cc3)cc2)cc(S(=O)(=O)O)c2ccccc12 | 15.3 µM (active)
CC(=O)CC(c1ccccc1)c1c(O)c2ccccc2oc1=O (stereo not given) | 68.9 µM (active) and inactive
NC1CCCCC1 | inactive
CC12CCC(CC1)C(C)(C)O2 | inactive
C[C@](N)(Cc1ccc(O)c(O)c1)C(=O)O | inactive
Cc1c(C(=O)O)c(O)cc2c1C(=O)c1c(O)c([C@@H]3O[C@H](CO)[C@@H](O)[C@H](O)[C@H]3O)c(O)c(O)c1C2=O | 29.9 µM (active) and 27.3 µM (active)
COc1ccc(OC(F)(F)F)cc1CN[C@H]1CCCN[C@H]1c1ccccc1 | 61.1 µM (active)
CN(C)C(=S)SC(=S)N(C)C | 789 nM (active) and 217 nM (active) and 6.68 µM (active)
CN1CCC[C@H]1c1cccnc1 | inactive
CN1CCc2cccc3c2[C@H]1Cc1ccc(O)c(O)c1-3 | 30.9 µM (active) and 18.1 µM (active) and 21.1 µM (active)
Cn1c(=O)c2c(ncn2C)n(C)c1=O | 55.1 µM (active) and inactive
O=C1OC2(c3ccccc31)c1cc(Br)c(O)c(Br)c1Oc1c2cc(Br)c(O)c1Br | inactive
CS(=O)(=O)OCCCCOS(C)(=O)=O | inactive
COc1ccc2cc(S(=O)(=O)N[C@H](CC(=O)N[C@H](Cc3ccc(CN4[C@H](C)CCC[C@@H]4C)cc3)C(=O)N(C)C(C)C)c3ccc4c(c3)OCO4)ccc2c1 | 29 µM (active)
